# Data: PubChem BioAssay (NCATS)
# Records with an inconclusive call do not appear. A call without a number means that no potency is given here. Unmarked numbers belong to inactive results. Calls of active or inactive are those of the source. Calls follow the shape of the dose curve; as a rule, active = well fitted curve in the direction sought with a large enough effect; inconclusive = small, poorly fitted or top-dose-only effect, or another doubt; inactive = no such curve, though single readings can be large; an effect the other way counts as inactive or inconclusive. Where a SMILES comes first, the peptide text is derived from it. Bridges are numbered along the chain shown (N, C = ends). [ ]: non-standard residue; d: D form. hArg = N=C(N)NCCCC[C@H](N)C(=O)O; Mpa = O=C(O)CCS
# Legend:
# [1] = qHTS of pediatric cancer cell lines to identify multiple opportunities for drug repurposing: Primary screen for A673 cells (AID 1347092); also: nearly all actives have a fitted effect of over 45% in size
# Method in brief: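 48 h compound exposure, A673, 500-1,000 cells/well, 37 degrees C/5% CO2. MIPE: 11-point, 0.78 nM-46 µM; NPC: 8-point, 0.59 nM-46 µM (final). Readout CellTiter-Glo luminescence after 15 min RT.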
# [2] = qHTS of pediatric cancer cell lines to identify multiple opportunities for drug repurposing: Primary screen for SK-N-MC cells (AID 1347093); also: potency is read from the fitted curve at half-maximal effect
# Method in brief: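 Metabolically active cells were quantified by ATP-dependent luminescence (CellTiter-Glo, 15 min at room temperature) following 48 h treatment. Cells had been plated at 500-1,000 per well and settled for 5 h beforehand.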
# [3] = qHTS of pediatric cancer cell lines to identify multiple opportunities for drug repurposing: Primary screen for BT-37 cells (AID 1347094); also: series mostly up to about 57 µM
# Method in brief: (§1)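 Quantitative HTS format: each compound titrated (MIPE 11 points from 0.78 nM, NPC 8 points from 0.59 nM) onto cells plated 5 hours earlier. After 48 h at 37 degrees C, CellTiter-Glo luminescence was recorded.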
# [4] = qHTS of pediatric cancer cell lines to identify multiple opportunities for drug repurposing: Primary screen for NB-EBc1 cells (AID 1347095)
# Method in brief: as §1
# [5] = qHTS of pediatric cancer cell lines to identify multiple opportunities for drug repurposing: Primary screen for U-2 OS cells (AID 1347096); also: nearly all actives have a fitted effect of over 50% in size
# Method in brief: (§2)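 Cells (500-1,000/well) rested 5 h, then received compounds for 48 h; metabolically active cells were measured by CellTiter-Glo luminescence. Final concentrations spanned up to 46 µM (MIPE, 11-point) or 0.59 nM-46 µM (NPC, 8-point) in primary screens, 11-point in follow-ups.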
# [6] = qHTS of pediatric cancer cell lines to identify multiple opportunities for drug repurposing: Primary screen for Saos-2 cells (AID 1347097); also: nearly all actives have a fitted effect of over 40% in size
# Method in brief: as §1
# [7] = qHTS of pediatric cancer cell lines to identify multiple opportunities for drug repurposing: Primary screen for SK-N-SH cells (AID 1347098);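 also: DMSO served as neutral control and bortezomib at 2.3 µM as positive control; nearly all actives have a fitted effect of over 65% in size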
# Method in brief: as §2
# [8] = qHTS of pediatric cancer cell lines to identify multiple opportunities for drug repurposing: Primary screen for NB1643 cells (AID 1347099); also: nearly all actives have a fitted effect of over 50% in size
# Method in brief: as §1
# [9] = qHTS of pediatric cancer cell lines to identify multiple opportunities for drug repurposing: Primary screen for LAN-5 cells (AID 1347100)
# Method in brief: as §2
# [10] = qHTS of pediatric cancer cell lines to identify multiple opportunities for drug repurposing: Primary screen for BT-12 cells (AID 1347101); also: nearly all actives have a fitted effect of over 25% in size
# Method in brief: as §2
Structure (SMILES),outcome [1],Potency [2],outcome [3],outcome [4],outcome [5],outcome [6],outcome [7],Potency [8],outcome [9],outcome [10]
CCN(CC)CC1CCCCN1CC(=O)N1c2ccccc2C(=O)Nc2cccnc21 (centres undefined),inactive,inactive,inactive,inactive,inactive,inactive,inactive,inactive,inactive,
CCN(CC)CCOC(=O)C(c1ccccc1)c1ccccc1,inactive,inactive,inactive,inactive,inactive,inactive,inactive,inactive,inactive,
COC(=O)c1cccnc1,inactive,inactive,inactive,inactive,inactive,inactive,inactive,inactive,inactive,inactive
O=c1[nH]c(=O)n([C@H]2C[C@H](O)[C@@H](CO)O2)cc1I,inactive,inactive,inactive,inactive,inactive,inactive,inactive,inactive,inactive,inactive
CC(=O)N[C@@H](CC(C)C)C(=O)O,inactive,inactive,inactive,inactive,inactive,inactive,inactive,inactive,inactive,inactive
CN(C(=O)c1c(O)c2ccccc2n(C)c1=O)c1ccccc1,inactive,inactive,inactive,inactive,inactive,inactive,inactive,inactive,inactive,
O=C(OOC(=O)c1ccccc1)c1ccccc1,inactive,inactive,inactive,inactive,inactive,inactive,inactive,inactive,inactive,inactive
CC(CN(C)C)C(C)(O)Cc1ccc(Cl)cc1 (centres undefined),inactive,inactive,inactive,inactive,inactive,inactive,inactive,inactive,inactive,
COc1ccc(Cc2cnc(N)nc2N)cc1OC,inactive,7.5 µM (active),inactive,inactive,inactive,inactive,inactive,inactive,inactive,
CC(=O)Nc1ccc(OCCOCCOc2ccc(NC(C)=O)cc2)cc1,inactive,inactive,inactive,inactive,inactive,inactive,inactive,inactive,inactive,
NS(=O)(=O)c1cc2c(cc1C(F)(F)F)NCNS2(=O)=O,inactive,inactive,inactive,inactive,inactive,inactive,inactive,inactive,inactive,inactive
O[C@@H]1CO[C@H]2[C@@H]1OC[C@@H]2O,inactive,inactive,inactive,inactive,inactive,inactive,inactive,inactive,inactive,inactive
C[C@@H](c1ncncc1F)C(O)(Cn1cncn1)c1ccc(F)cc1F (some centres undefined),inactive,inactive,inactive,inactive,inactive,inactive,inactive,inactive,inactive,
C[C@]1(Cn2ccnn2)[C@H](C(=O)O)N2C(=O)C[C@H]2S1(=O)=O,inactive,inactive,inactive,inactive,inactive,inactive,inactive,inactive,inactive,inactive
C[n+]1ccccc1/C=N/O,inactive,inactive,inactive,inactive,inactive,inactive,inactive,inactive,inactive,
Cc1ccc(C(C)C)c(O)c1,inactive,inactive,inactive,inactive,inactive,inactive,inactive,inactive,inactive,
CCS(=O)(=O)CCn1c([N+](=O)[O-])cnc1C,inactive,inactive,inactive,inactive,inactive,inactive,inactive,inactive,inactive,
NNc1nnc(NN)c2ccccc12,inactive,inactive,inactive,inactive,inactive,inactive,inactive,inactive,inactive,
CC1CCc2cc(F)cc3c(=O)c(C(=O)O)cn1c23 (centres undefined),inactive,inactive,inactive,inactive,inactive,inactive,inactive,inactive,inactive,inactive
O=C(O)c1ccc(OCCCOc2ccc(C(=O)O)cc2)cc1,inactive,inactive,inactive,inactive,inactive,inactive,inactive,inactive,inactive,inactive
NC(N)=NS(=O)(=O)c1ccc(N)cc1,inactive,inactive,inactive,inactive,inactive,inactive,inactive,inactive,inactive,inactive
CC(=O)Nc1ccc(C(=O)O)cc1,inactive,inactive,inactive,inactive,inactive,inactive,inactive,inactive,inactive,
COc1cc(C(=O)NCCCCCC(=O)O)cc(OC)c1OC,inactive,inactive,inactive,inactive,inactive,inactive,inactive,inactive,inactive,inactive
CCCOC(=O)c1ccc(N)cc1,inactive,inactive,inactive,inactive,inactive,inactive,inactive,inactive,inactive,

Structure (SMILES),outcome [1],Potency [2],outcome [3],outcome [4],outcome [5],outcome [6],outcome [7],Potency [8],outcome [9],outcome [10]
CCOC(=O)OC(C)OC(=O)[C@@H]1N2C(=O)[C@@H](NC(=O)[C@H](N)c3ccccc3)[C@H]2SC1(C)C (some centres undefined),inactive,inactive,inactive,inactive,inactive,inactive,inactive,inactive,inactive,inactive
COc1ccc(C(=O)N2CCN(CC(=O)N3CCOCC3)CC2)cc1,inactive,inactive,inactive,inactive,inactive,inactive,inactive,inactive,inactive,
CCOC(=O)c1cccnc1,inactive,inactive,inactive,inactive,inactive,inactive,inactive,inactive,inactive,
CCN(CC)CCc1nc(-c2ccccc2)no1,inactive,inactive,inactive,inactive,inactive,inactive,inactive,inactive,inactive,
CC(=O)NS(=O)(=O)c1ccc(N)cc1,inactive,inactive,inactive,inactive,inactive,inactive,inactive,inactive,inactive,inactive
CCCCCC(N)=O,inactive,inactive,inactive,inactive,inactive,inactive,inactive,inactive,inactive,
CCCCCCCC(=O)OCC(O)CO (centres undefined),inactive,inactive,inactive,inactive,inactive,inactive,inactive,inactive,inactive,inactive
CCCCCC(C)N (centres undefined),inactive,inactive,inactive,inactive,inactive,inactive,inactive,inactive,inactive,inactive
CC(=O)OCC(=O)[C@@]1(O)CC[C@H]2[C@@H]3CCC4=CC(=O)C=C[C@]4(C)[C@@]3(F)[C@@H](O)C[C@@]21C,inactive,inactive,inactive,inactive,inactive,inactive,inactive,inactive,inactive,
CC1(C)S[C@@H]2[C@H](NC(=O)C(C(=O)O)c3ccccc3)C(=O)N2[C@H]1C(=O)O (some centres undefined),inactive,inactive,inactive,inactive,inactive,inactive,inactive,inactive,inactive,
NC(=O)[C@@H]1CSSCCC(=O)N[C@@H](CCCCN=C(N)N)C(=O)NCC(=O)N[C@@H](CC(=O)O)C(=O)N[C@@H](Cc2c[nH]c3ccccc23)C(=O)N2CCC[C@H]2C(=O)N1 ([Mpa][hArg]GDWPC-NH2; disulfide 1-7),inactive,inactive,inactive,inactive,inactive,inactive,inactive,inactive,inactive,
CCCCCCCCCCCCCCCCCCO,inactive,inactive,inactive,inactive,inactive,inactive,inactive,inactive,inactive,inactive
CN[C@@H]1[C@H](O)[C@H](NC)[C@H]2O[C@@]3(O)C(=O)C[C@@H](C)O[C@H]3O[C@@H]2[C@H]1O,inactive,inactive,inactive,inactive,inactive,inactive,inactive,inactive,inactive,
Cc1cc(O)cc(C)c1Cl,inactive,inactive,inactive,inactive,inactive,inactive,inactive,inactive,inactive,inactive
O=C(NCN1CCOCC1)c1cnccn1,inactive,inactive,inactive,inactive,inactive,inactive,inactive,inactive,inactive,inactive
Cc1cc(C)c(NC(=O)CN(CC(=O)O)CC(=O)O)c(C)c1Br,inactive,inactive,inactive,inactive,inactive,inactive,inactive,inactive,inactive,inactive
C/C(=C(\CCO)SS/C(CCO)=C(\C)N(C=O)Cc1cnc(C)nc1N)N(C=O)Cc1cnc(C)nc1N,inactive,inactive,inactive,inactive,inactive,inactive,inactive,inactive,inactive,inactive
CCCCC1(COC(=O)CCC(=O)O)C(=O)N(c2ccccc2)N(c2ccccc2)C1=O,inactive,inactive,inactive,inactive,inactive,inactive,inactive,inactive,inactive,inactive
O=C(O)c1ccc[n+]([O-])c1,inactive,inactive,inactive,inactive,inactive,inactive,inactive,inactive,inactive,inactive
C1CCN2C[C@@H]3C[C@@H](CN4CCCC[C@@H]34)[C@H]2C1,inactive,inactive,inactive,inactive,inactive,inactive,inactive,inactive,inactive,inactive
CC(C)CCOC(=O)c1ccc(N(C)C)cc1,inactive,inactive,inactive,inactive,inactive,inactive,inactive,inactive,inactive,inactive
O=C(O)C(S)C(S)C(=O)O (centres undefined),inactive,inactive,inactive,inactive,inactive,inactive,inactive,inactive,inactive,inactive
Cc1ccc(S(=O)(=O)NC(=O)NC2CCCCCCC2)cc1,inactive,inactive,inactive,inactive,inactive,inactive,inactive,inactive,inactive,inactive
